D1 antagonist: antagonists of human D1 dopamine receptor; AID 504652; actives 3.2% (n = 360,000); activity change, negative = inhibition, % at 10 µM; P21728; HEK293 TREx D1 cells, calcium flux, dopamine EC80; stronger effect = lower value; in the data active = activity change below about -30%
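Antagonism measured as reduced calcium response to an EC80 dopamine addition following 180 s compound pre-read; cells were inducible HEK293 Trex D1 plated overnight at 30 C, read kinetically at 1 cycle/sec.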
D1 PAM: potentiators of human D1 dopamine receptor; P21728; HEK293 TREx D1 cells, calcium flux, dopamine EC20 potentiation; potentiation, % at 10 µM; actives 0.036% (n = 360,000); AID 504651; in the data active = potentiation above about 30%
D1 ag: activates the human D1 dopamine receptor; AID 504660; actives 1% (n = 360,000); activation, % at 2 µM; HEK293 T-REx D1 cells, calcium flux, agonist mode; P21728; in the data active = activation above about 30%
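Inducible HEK293 T-REx D1 cells, force-coupled to calcium signalling, were plated at 4000 cells/well with tetracycline and held overnight at 30 C. After no-wash calcium dye loading, compound-evoked calcium rise over 180 s flagged agonists.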
D3 antag: D3 dopamine receptor (human) antagonism; P35462; max response, negative = inhibition, %; actives 2.5% (n = 360,000); D3R cells, DiscoveRx beta-arrestin luminescence, antagonist mode; stronger effect = lower value; in the data active = max response below about -50%
Target sequence (P35462 whole entry, looked up): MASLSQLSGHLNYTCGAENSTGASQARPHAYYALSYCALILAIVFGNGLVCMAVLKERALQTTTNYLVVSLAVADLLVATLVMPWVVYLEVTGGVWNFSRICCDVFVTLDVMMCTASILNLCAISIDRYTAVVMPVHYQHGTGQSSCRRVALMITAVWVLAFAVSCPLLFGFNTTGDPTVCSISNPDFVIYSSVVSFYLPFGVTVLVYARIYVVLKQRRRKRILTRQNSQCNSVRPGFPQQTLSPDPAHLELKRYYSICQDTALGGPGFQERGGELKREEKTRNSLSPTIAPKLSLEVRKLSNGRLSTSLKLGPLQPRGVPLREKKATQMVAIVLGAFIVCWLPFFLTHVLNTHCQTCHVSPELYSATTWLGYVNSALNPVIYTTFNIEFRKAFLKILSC
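Cells plated overnight at 1500 cells/well, then exposed to library compounds with dopamine controls for 90 minutes at 37 degrees C. DiscoveRx reagent added for 30–60 minutes at room temperature; luminescence read, quantitative HTS format.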
D3 ag: activates the human D3 dopamine receptor | D3R DiscoveRx beta-arrestin cells, luminescence, 90 min | actives 0.58% (n = 410,000) | max activation, %; in the data active = max activation above about 30%
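Agonist mode: compounds and dopamine controls were applied to plated cells for 90 min at 37 degrees C after an overnight attachment at 1500 cells/well. Luminescent read-out followed 30 - 60 minutes at room temperature with DiscoveRx detection reagent.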
A number is an active result; 0 = inactive; ? = inconclusive; - = no result shown. Sampled rows, rich in hits. Any-hit rate of the full collection: about 6%.

SMILES | D1 antagonist | D1 PAM | D1 ag | D3 antag | D3 ag
COC(=O)c1ccccc1NC1c2ccccc2C(=O)N1c1cccnc1 (configuration not stated) | 0 | 0 | 0 | 0 | 0
COc1ccc(OCCCN(C)Cc2ccccc2)cc1 | 0 | 0 | 0 | 0 | 0
Oc1ccc(F)cc1-c1cc(-c2ccc3c(c2)OCCO3)n[nH]1 | 0 | 0 | 0 | -52.8 | 0
CCOc1ccc(-n2nc3cc(C)c(N)cc3n2)cc1 | -30.0 | 0 | 0 | 0 | 0
O=C1C2C3CC(C2C(=O)N1c1cccc(Cl)c1)[C@H](O)C3O (some centres not stated) | 0 | 0 | 0 | 0 | 0
NC[C@H]1O[C@H](O[C@H]2[C@H](O[C@@H]3O[C@H](CO)[C@@H](O)[C@H]3O)C(O)[C@H](N)C[C@@H]2N)[C@H](N)[C@@H](O)[C@@H]1O (some centres not stated) | - | - | - | - | 0
CC1(C(=O)Nc2ccc3c(c2)OCO3)Cc2c(-c3cccc(C(F)(F)F)c3)ccnc2O1 (configuration not stated) | - | - | - | ? | 0
COc1cc([N+](=O)[O-])ccc1N/C=C/C(=O)c1cccs1 | 0 | 0 | 41.9 | 0 | 0
CC1(C)CC(NC(=O)Cc2ccccc2)CC(C)(C)N1 | 0 | 0 | 0 | 0 | 0
CCC(NC(=O)Nc1nnc(C(F)(F)F)s1)(C(F)(F)F)C(F)(F)F | -58 | 0 | 31 | 0 | 0
CCOC(=O)C1CCN(C(c2cccc(F)c2)c2c(O)cc(C)n(CCOC)c2=O)CC1 (configuration not stated) | 0 | 0 | 0 | - | 0
Cc1cc([N+](=O)[O-])ccc1-c1ccc(/C=N/NC(=O)c2ccc(Br)o2)o1 | 0 | 0 | 0 | -54 | 0
Cc1ccc(NC(=O)Nc2nnc(SCC(=O)N3CCC(C)CC3)s2)cc1 | - | 0 | 0 | - | 0
COc1cc(Nc2nn(-c3ccc(OC(F)(F)F)cc3)nc2C(C)=O)cc(OC)c1 | 0 | 0 | 0 | - | 0
CC(=O)CCc1ccc(OCC(O)CNCCOc2ccc(C)cc2)cc1 (configuration not stated) | 0 | 0 | 0 | 0 | 51
O=C1c2ccccc2-c2onc3ccc(Oc4ccccc4)c1c23 | 0 | 0 | 0 | -116 | 0
COCCOc1cc(Nc2nnc(C(F)(F)F)s2)c(Cl)cc1Cl | 0 | 0 | 0 | -63.8 | 0
OC(COc1ccc(Cl)cc1Cl)CN1CCc2ccccc2C1 (configuration not stated) | 0 | 0 | 0 | -103 | 0
Cc1cc(C)c(C#N)c(SCC(=O)Nc2ccc(S(=O)(=O)Nc3onc(C)c3C)cc2)n1 | 0 | 0 | 0 | -54 | 0
Cc1ccccc1NC(=O)c1c(C)oc2ccc(O)c(CN3CCOCC3)c12 | 0 | 0 | 0 | - | 0
OC(CNCC1CCCO1)Cn1c2ccccc2c2ccccc21 (configuration not stated) | 0 | 0 | 0 | ? | 0
COc1ccc(OC)c(CNC(=O)NCc2noc3ccc(C)cc23)c1 | 0 | 0 | 0 | - | 0
CCOc1cc(/C=C2\SC(=S)N(NS(=O)(=O)c3ccccc3)C2=O)ccc1O | 0 | 0 | 0 | 0 | 0
Cn1ccc2cc(S(=O)(=O)N3CCCC(C(=O)NCc4ccc(F)cc4)C3)ccc21 (configuration not stated) | 0 | 0 | 0 | - | 0
CCOc1ccc(NC(=O)CN(C)C(=O)C2CC2C)cc1OCC (configuration not stated) | 0 | 0 | 0 | 0 | 0
SMILES | D1 antagonist | D1 PAM | D1 ag | D3 antag | D3 ag
O=C(O)c1ccccc1-c1nc2ccccc2c(=O)[nH]1 | -40 | 0 | 0 | 0 | 0
COc1ccc(CCN(C)C2CCCN(S(=O)(=O)c3ccc(C)cc3)C2)cc1OC (configuration not stated) | -37 | 0 | 0 | 0 | 0
CN1CCN(S(=O)(=O)c2cccc(C(=O)N(C)CC(=O)Nc3ccc(F)c(F)c3F)c2)CC1 | 0 | 0 | 179.2 | 0 | 0
CCCCc1ccc(NC(=S)NCc2cccc(OC)c2)cc1 | 0 | 0 | 0 | 0 | 0
O=C(c1ccccc1F)c1cc2c(cc1[N+](=O)[O-])OCCO2 | 0 | 0 | 0 | 0 | 0
COCCCNC(=O)[C@H](Cc1ccccc1)NC(=O)CC[C@H]1O[C@@H](n2ccc(=O)[nH]c2=O)[C@H](O)[C@@H]1O | - | - | - | -56 | 0
CCCCCCc1cc2cc(-c3nnc(-c4ccccc4OC)o3)c(=O)oc2cc1O | 0 | 0 | 303 | 0 | 37
Cc1ccc(CN=c2c([N+](=O)[O-])nn(-c3cccc(C)c3)n2O)cc1 | -47 | 0 | 0 | 0 | 0
Cc1c(OC(C)C(=O)NC2CC(C)(C)NC(C)(C)C2)ccc2c3c(c(=O)oc12)CCC3 (configuration not stated) | -49 | 0 | 0 | 0 | 0
COc1ccc(-n2nnnc2C(c2cccs2)N2CCN(C/C=C/c3ccccc3)CC2)cc1 (configuration not stated) | - | - | - | -59.6 | 0
COc1cc(Br)cc(C=Nc2cccc(C(F)(F)F)c2)c1O | 0 | 0 | 0 | -81 | 0
CC(C)(C)OC(=O)N1CCC(NC(=O)c2nc[nH]c2C(=O)N2CCN(c3ccccc3)CC2)CC1 | - | - | - | 0 | 51
Cc1ccc2[nH]c3c(NCc4ccccc4)ncnc3c2c1 | -50.8 | 0 | 39.6 | 0 | 0
COCCNc1ccc(-c2nc(-c3ccccn3)no2)cc1[N+](=O)[O-] | 0 | 0 | 0 | - | 0
O=S(=O)(Cc1ccccc1)N1CCC(N2CCN(c3ccccc3)CC2)CC1 | 0 | 0 | 0 | ? | 68.5
COc1cc(CN(C(=O)c2ccc(OC(C)C)cc2)c2ccccn2)cc(OC)c1OC | 0 | 0 | 0 | - | 0
Cc1ccsc1CCN1C(=O)N(c2ccccc2)C(=O)C1CC(=O)Nc1ccc(Cl)cc1 (configuration not stated) | -36 | 0 | 0 | - | 0
Cn1c(SCC(=O)Nc2ccccc2F)nc2c([nH]c3ccccc32)c1=O | 0 | 0 | 0 | - | 0
CCCOc1ccc(Oc2nc(NCC(C)C)nc(N3CCOCC3)n2)nn1 | 0 | 0 | 0 | - | 0
COc1ccc(NC(=O)COC(=O)CC2CC3CCC2C3)c([N+](=O)[O-])c1 (configuration not stated) | -97 | 0 | 0 | 0 | 0
COc1ccc(-c2oc3ncnc(NCCN4CCOCC4)c3c2-c2ccc(OC)cc2)cc1 | 0 | 0 | 0 | 0 | 0
CC(=O)c1cccc(S(=O)(=O)NCCc2csc3nc(-c4ccc(F)cc4)nn23)c1 | - | 0 | 0 | - | 0
CCOC(=O)c1c(C)n(-c2ccccc2)c2ccc(O)cc12 | -70.3 | 0 | 0 | 0 | 0
COc1ccc(Cl)cc1C(=O)NCc1nnnn1-c1ccccc1 | 0 | 0 | 0 | - | 0
CCc1ccccc1N1C(=O)N(Cc2cc(=O)n3ccccc3n2)c2ccccc2S1(=O)=O | 0 | 0 | 0 | - | 0
CC(=O)c1cc(CN2CCCCC2)cc(OC(C)C)c1 | -45 | 0 | 0 | 0 | 0

Screening results from PubChem BioAssay.
